Source: PubChem BioAssay
An excerpt weighted towards active compounds, which were near 6.3% of everything screened.
NADH enzymes – inhibitors of enzymes used to reach an NAD/NADH endpoint. coupled PK/LDH NADH assays, four targets. IC50, µM (doses to about 10 µM). 65,000 tested, 0.02% active. AID 774;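 active means single-dose screening hits from any of four coupled enzyme assays that gave an IC50 when retested across doses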;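 further: the DPM-DC format reads NADH fluorescence rather than 340 nm absorbance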
PMK inhibit – blocks S. pneumoniae phosphomevalonate kinase | 65,000 tested, 0.49% active | purified PMK, PK/LDH-coupled NADH absorbance 340 nm | AID 539 | inhibition, % at 10 µM;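 active means top-ranked compounds by inhibition in the single 10 µM screen, taking a fixed number of the strongest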
Abs 340nm – compound absorbs light at 340 nm | compound absorbance at 340 nm, fold over control | AID 708 | fold change at 10 µM | 65,000 tested, under 10 active;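 active means at 10 µM dose, initial 340 nm absorbance at least 2 fold that of control wells; inactive means change under 2 fold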;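 further: initial absorbance extrapolated from kinetic A340 decline of NADH oxidation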
Fluor 339 460 – intrinsic fluorescence of library compounds, ex339/em460 – biochemical, MLSMR library, data from DPM-DC assay, artefact control, profiling panel | compound autofluorescence, ex339/em460 nm, NADH buffer; stronger effect = higher value; 1 = no-compound wells, NADH background | fluorescence fold increase at 10 µM | 65,000 tested, 5.5% active;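 active means at 10 µM, mean starting fluorescence two-fold or more over control wells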;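 further: signal is the first read of a kinetic run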
Spn DPM-DC inh – blocks S. pneumoniae diphosphomevalonate decarboxylase; purified DPM-DC, PK/LDH coupled NADH fluorescence; 65,000 tested, 0.49% active; calls only at 10 µM;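 active means the 320 compounds with the highest percent inhibition in the single-dose primary screen, excluding strongly autofluorescent ones, cut at about 32% in these data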;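 further: kinetic rate of NADH fluorescence loss reporting ADP formed by the decarboxylase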
MK inhibit – blocks S. pneumoniae mevalonate kinase | 65,000 tested, 0.48% active | AID 555 | inhibition, % at 10 µM | purified MK, PK/LDH-coupled NADH absorbance 340 nm;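 active means ranked among the strongest by inhibition in the single 10 µM screen, a fixed top-ranked set picked for dose follow-up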
A number is an active result; 0 = inactive; - = not tested or not shown; + = active, no number; [ ] = remark or other dose.

SMILES	NADH enzymes	PMK inhibit	Abs 340nm	Fluor 339 460	Spn DPM-DC inh	MK inhibit
CCN(CC)c1nc2ccccc2nc1C(C#N)C(=O)NCCCOC (stereo not given)	0	0	0	2.4	0	0
CC(C)(C)c1cc(=O)n2c(C#N)c(C#N)nc2[nH]1	0	0	0	5	-	0
COc1ccccc1CC(=O)N1CCN(c2cccc(C(F)(F)F)c2)CC1	0	0	0	0	0	0
CN(Cc1ccccc1)c1oc(-c2ccco2)nc1C#N	0	0	0	3.9	-	0
O=C(NCc1ccco1)c1cnn2c(C(F)(F)F)cc(-c3ccccc3)nc12	0	0	0	0	0	0
COCCNc1oc(-c2ccc(C)cc2)nc1C#N	0	0	0	2.49	-	0
CCCc1oc2c(c(=O)c1CC)C(=O)CC(C)(C)C2	0	0	0	0	0	0
CCCOC(=O)CCc1n[nH]c(=O)[nH]c1=O	0	0	0	0	0	0
COc1ccccc1CNc1ncnc2nc[nH]c12	0	0	0	0	+	0
CC(=O)Nc1ccc(CN2CCN(c3cccc(C(F)(F)F)c3)CC2)cc1	0	0	0	0	0	43.0
COc1ccc2cc(CN(Cc3cccnc3)Cc3nnnn3Cc3ccccc3)c(=O)[nH]c2c1	0	0	0	0	0	0
CCOC(=O)C1CCN(C(=O)Nc2ccc(Cl)cc2Cl)CC1	0	0	0	0	0	0
COCc1cc(C)c(C#N)c(=S)[nH]1	0	0	0	0	0	58
CC1(C)CC(=O)c2cc(OCC(=O)NCCCN3CCN(c4ccc(F)cc4)CC3)ccc2O1	0	0	0	3.65	0	0
COc1ccc(C(=O)N2CCN=C2SCc2cccnc2)cc1OC	0	0	0	0	0	0
CCOc1ccccc1N(C(=O)Cn1nnnc1-c1ccc(C)o1)C(CC)C(=O)NC(C)(C)C (stereo not given)	0	0	0	0	0	0
Cc1nn(-c2ccccn2)c2nc(-c3cccs3)cc(C(=O)N3CCOCC3)c12	0	0	0	2.11	-	0
Cn1c(Cc2cccs2)nnc1SC/C=C/c1ccccc1	0	0	0	0	0	0
Nc1c(S(=O)(=O)c2cccs2)c2nc3ccccc3nc2n1Cc1cccs1	0	0	0	3.9	-	0
CCC1(C)Cc2c(sc3[nH]c(=O)[nH]c(=O)c23)CS1 (stereo not given)	0	0	0	2.28	-	0
CCn1cc(C(=O)NCCCN2CCC(C)CC2)c2cc(OC)c(OC)cc2c1=O	0	0	0	0	0	0
COc1ccc2[nH]c(=O)c(CN(Cc3ccc(C)cc3)Cc3nnnn3CC3CCCO3)cc2c1 (stereo not given)	0	0	0	2.13	0	0
CCOc1ccc(CCNC(=O)Cc2nn[nH]n2)cc1OCC	0	0	0	0	0	0
Brc1ccccc1-c1nnc2sc(Cc3ccccc3)nn12	0	0	0	0	0	0
COc1ccc(-c2nn(C)c(=O)c3ccccc23)cc1CNC(=O)CN1CCOCC1	0	0	0	0	0	0
SMILES	NADH enzymes	PMK inhibit	Abs 340nm	Fluor 339 460	Spn DPM-DC inh	MK inhibit
COc1ccc(-c2c(C)oc3c(CN4CCN(CCO)CC4)c(O)ccc3c2=O)cc1OC	0	0	0	3.9	-	0
CCOC(=O)c1cnn2c(C(F)(F)F)cc(-c3ccco3)nc12	0	0	0	4.3	-	0
CC(c1ccccc1)C(CC(=O)O)C(=O)NC1CCCCC1 (stereo not given)	0	27.0	0	0	0	0
CCn1c(=N)n(CC(=O)C23CC4CC(CC(C4)C2)C3)c2ccccc21	0	0	0	0	0	0
O=C(Nc1c(-c2ccccc2)nc2ccccn12)c1ccco1	0	0	0	0	0	0
Cc1cccc(N2CCN(c3nc4ccc(Cl)cc4n4cnnc34)CC2)c1C	0	0	0	2.1	-	0
Cc1oc2c(CN3CCCC3)c(O)ccc2c(=O)c1-c1ccc(Br)cc1	0	0	0	3.8	-	0
CCC(=O)N(CCc1ccccc1C)Cc1cc2cc3c(cc2[nH]c1=O)OCO3	0	0	0	3.8	-	0
CCC(C)c1c(O)nc(SCC(=O)c2ccccc2)[nH]c1=O (stereo not given)	0	0	0	0	0	0
CCCNC(=O)c1c(N)n(-c2ccc3c(c2)OCO3)c2nc3ccccc3nc12	0	0	0	0	0	0
CCCc1nc2oc3c(NCCOCCO)ncnc3c2c2c1COC(C)(C)C2	0	0	0	3.6	-	0
CCOC(=O)CNc1c(-c2ccc(F)cc2)nc2cnccn12	0	0	0	2.3	-	0
CN1CCN(C(=O)CSc2nc(-c3cccs3)cc(-c3cccs3)c2C#N)CC1	0	0	0	2.8	0	0
CCOC(=O)c1ccccc1NC(=O)CSc1nnc(Cc2cccn2C)n1-c1ccc(C)cc1	0	0	0	2.01	0	0
CCOC(=O)c1ccc(NC(=O)c2nccnc2C(=O)O)cc1	0	0	0	0	0	0
CCCCN1C(=O)c2ccc(C(=O)Nc3c(N)n(CCCC)c(=O)n(C)c3=O)cc2C1=O	0	0	0	0	0	0
COc1cc(-c2nc(S(=O)(=O)c3ccc(C)cc3)c(N(C)C)o2)cc(OC)c1OC	0	0	0	0	0	0
COC(=O)c1ccc(COc2ccc3c4c(c(=O)oc3c2)CCC4)o1	0	0	0	2.5	+	0
CCCCc1cc(=O)oc2c(CN(C)C)c(O)ccc12	0	0	0	3.59	-	0
O=C(Cn1cnnn1)Nc1ccccc1Cc1ccccc1	0	0	0	0	0	0
O=C(CSc1ncnc2c1oc1ccccc12)N1CCc2ccccc2C1	0	0	0	0	0	0
Cc1ccc2[nH]c3c(=O)n(CCN4CCNCC4)cnc3c2c1	0	0	0	3.09	0	0
Cn1c(NC(=O)Cc2ccc(F)cc2)cc(=O)n(C)c1=O	0	0	0	0	0	0
COc1ccc(CCNc2oc(-c3ccccc3OC)nc2C#N)cc1	0	0	0	3	-	0
O=S(=O)(NC1CCCCCCC1)c1cccs1	0	0	0	0	0	0
SMILES	NADH enzymes	PMK inhibit	Abs 340nm	Fluor 339 460	Spn DPM-DC inh	MK inhibit
N#Cc1nc(-c2ccc(Cl)cc2)oc1NCc1ccco1	0	0	0	2.11	-	0
COc1ccc2c(-c3ccccc3)cc(N3CCOCC3)nc2c1	0	0	0	2.91	0	0
N#Cc1nc(-c2cccs2)oc1NCc1ccc2c(c1)OCO2	0	0	0	2.4	-	0
CCCOC(=O)C1=C(C)NC2=C(C(=O)CCC2)C1c1cccc(OC)c1OC (stereo not given)	0	0	0	2.25	-	0
FC(F)(F)c1cc(-c2ccco2)nc(-n2nc(C(F)(F)F)cc2C2CC2)n1	0	0	0	3.42	0	0
Cc1ccc2c(N)c(C)ccc2c1	0	0	0	3.7	-	0
CCOc1cc2c(C)cc(=O)oc2cc1Cl	0	0	0	0	0	0
COCCN(CC(=O)Nc1ccccc1)S(=O)(=O)c1ccc(S(=O)(=O)N2CCCC2)cc1	0	0	0	0	0	0
Clc1ccccc1-c1nn2c(Cn3cnc4ccccc43)nnc2s1	0	0	0	0	0	0
C=CCSc1nnc(C)n1-c1ccc(Cl)cc1	0	0	0	0	0	0
